The values that follow come from PubChem BioAssay (NCI).

Common to all, as to test: NCI-60 one-dose screen, 48 h (100 = growth as untreated, 0 = no growth, -100 = all killed)
One assay concerns NCI-H226 lung. The note with it: 10 µM unless noted.
The next assay relates to NCI-H322M lung. The note with it: 10 µM unless noted.
The next assay has as its system HOP-62 NSCLC. Conditions: 10 µM unless noted.
The subject of a further assay is NCI-H460 lung. The note with it: 10 µM unless noted.
A further assay concerns HOP-92 NSCLC. Conditions: 10 µM unless noted.
For the next assay, the system named is NCI-H522 lung. The note with it: 10 µM unless noted.
For another assay, the system named is A549/ATCC NSCLC. The note with it: 10 µM unless noted.
For a further assay, the system named is 786-0 renal. Conditions: 10 µM unless noted.
The test system of a further assay is COLO 205 colon. The note with it: 10 µM unless noted.
A further assay relates to DU-145 prostate. The note with it: 10 µM unless noted.
In another assay the test system is K-562 leukemia. Conditions: 10 µM unless noted.
The test system of another assay is MALME-3M melanoma. Conditions: 10 µM unless noted.
The next assay has as its system MDA-MB-231 breast. Conditions: 10 µM unless noted.
The subject of another assay is RXF 393 renal. Conditions: 10 µM unless noted.
The subject of a further assay is SF-268 CNS. Conditions: 10 µM unless noted.
For a further assay, the system named is SF-295 CNS. The note with it: 10 µM unless noted.
The next assay has as its system SF-539 CNS. Conditions: 10 µM unless noted.
The next assay deals with M14 melanoma. Conditions: 10 µM unless noted.
For a further assay, the system named is UACC-257 melanoma. The note with it: 10 µM.

This is part of a sample that, as a whole, favours compounds with a hit. Of some 83,000 tested, about 20% had one in any assay.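 96-well plates, one dose, 48 hours. Percent growth reported; active if below 10.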 Values without a mark were called inactive. Calls of active or inactive are those of the source.

With `C=C1C(=O)O[C@H]2[C@H]1CC/C(Cn1cc(-c3ccsc3)nn1)=C\CC[C@@]1(C)O[C@@H]21`, the growth is 7.54% (active) with NCI-H226 lung; 72.7% with NCI-H322M lung; 28.4% in the assay with HOP-62 NSCLC; 41% with NCI-H460 lung; -72.9% (active) in the assay with HOP-92 NSCLC; -67.8% (active) with NCI-H522 lung. In addition, the growth in the assay on A549/ATCC NSCLC is 13.8%; in the assay with 786-0 renal it was -86.7% (active); with COLO 205 colon it was -61% (active); in the assay with DU-145 prostate it was -83.5% (active); in the assay on K-562 leukemia, -16.2% (active); in the assay with MALME-3M melanoma, -66.4% (active). Moreover, the growth with MDA-MB-231 breast is -58% (active); with RXF 393 renal, -56.7% (active); with SF-268 CNS, -25.8% (active); in the assay on SF-295 CNS, 53.9%; with SF-539 CNS, -72.1% (active); with M14 melanoma it was -56.7% (active).
In the case of `Cc1ccc2c(c1)C(C)Cc1c(ncnc1-n1cnc3ccccc31)N2C` (stereo not drawn), the growth was 72.4% with NCI-H226 lung; 43% in the assay with NCI-H322M lung; 38.1% with HOP-62 NSCLC; 4.64% (active) with NCI-H460 lung; 62.6% in the assay with HOP-92 NSCLC; -15.3% (active) in the assay with NCI-H522 lung. Also, the growth with A549/ATCC NSCLC is 31%; in the assay on 786-0 renal, 30.9%; in the assay on COLO 205 colon it was -11.5% (active); in the assay on DU-145 prostate, 8.43% (active); in the assay on K-562 leukemia, 6.64% (active); in the assay on MALME-3M melanoma, 65.6%. Also, the growth is 25.1% in the assay with MDA-MB-231 breast; 21.5% with RXF 393 renal; 34.1% in the assay on SF-268 CNS; -11.4% (active) in the assay with SF-295 CNS; -33.1% (active) in the assay on SF-539 CNS; 18.1% with M14 melanoma.
Turning to `Cc1ccc(C(=O)c2sc3nc4c(cc3c2N)CCCC4)c(C)c1`, the growth in the assay on NCI-H226 lung was 60.1%; in the assay with NCI-H322M lung it was 29.5%; in the assay on HOP-62 NSCLC, 39.6%; in the assay with NCI-H460 lung, 14%; in the assay with HOP-92 NSCLC it was 27.4%; in the assay on NCI-H522 lung it was -0.883% (active). Besides, the growth in the assay on A549/ATCC NSCLC is 19.2%; in the assay on 786-0 renal, 35.2%; in the assay with COLO 205 colon, 3.68% (active); with DU-145 prostate, 6.18% (active); in the assay with K-562 leukemia, 11.9%; in the assay on MALME-3M melanoma it was 27%. Moreover, the growth was 21.3% in the assay on MDA-MB-231 breast; -16% (active) in the assay on RXF 393 renal; 44.1% in the assay with SF-268 CNS; -4.3% (active) with SF-295 CNS; -25% (active) in the assay on SF-539 CNS; 57.6% with UACC-257 melanoma. Further, the growth in the assay with M14 melanoma was 30.6%.
Take `COc1cc2nc(Cl)nc(NCCO)c2cc1OC`: the growth in the assay on NCI-H226 lung is 98.2%; in the assay on NCI-H322M lung, 105%; in the assay on HOP-62 NSCLC, 114%; in the assay on NCI-H460 lung, 95.7%; in the assay on HOP-92 NSCLC, 95.6%; in the assay with NCI-H522 lung, 100%. The growth was 97.7% in the assay on A549/ATCC NSCLC; 111% in the assay with 786-0 renal; 125% in the assay on COLO 205 colon; 112% in the assay on DU-145 prostate; 105% in the assay on K-562 leukemia; 94.4% in the assay on MALME-3M melanoma. The growth is 109% in the assay on MDA-MB-231 breast; 107% with RXF 393 renal; 110% with SF-268 CNS; 103% in the assay with SF-295 CNS; 96.1% in the assay with SF-539 CNS; 98.6% in the assay on UACC-257 melanoma. Besides, the growth with M14 melanoma is 110%.
As for `COc1cc(NS(C)(=O)=O)ccc1Nc1c2ccc([N+](=O)[O-])cc2nc2c(C)cccc12`, the growth in the assay with NCI-H226 lung is -23.6% (active); in the assay with NCI-H322M lung it was 39.6%; in the assay with HOP-62 NSCLC it was -2.67% (active); in the assay with NCI-H460 lung it was -25.4% (active); with HOP-92 NSCLC, -23.8% (active); in the assay on NCI-H522 lung, -25.8% (active). In addition, the growth is -35.8% (active) in the assay on A549/ATCC NSCLC; -3.37% (active) with 786-0 renal; 25.3% in the assay on COLO 205 colon; -13.1% (active) with DU-145 prostate; 4.57% (active) in the assay on K-562 leukemia; 14.4% in the assay with MALME-3M melanoma. The growth was 10.4% in the assay on RXF 393 renal; 7.28% (active) in the assay with SF-268 CNS; -43.7% (active) in the assay on SF-295 CNS; -13.7% (active) with SF-539 CNS; 2.11% (active) with UACC-257 melanoma; 22.6% with M14 melanoma.
Take `COc1cc(NCCCN=C(N)NC(N)=NC(C)C)c2ncccc2c1`: the growth with NCI-H226 lung was 92%; in the assay on NCI-H322M lung it was 52%; in the assay with HOP-62 NSCLC it was 96.2%; with NCI-H460 lung it was 91.9%; with HOP-92 NSCLC, 36.9%; in the assay on NCI-H522 lung, -13.1% (active). The growth was 78.6% in the assay on A549/ATCC NSCLC; 98.8% with 786-0 renal; -1.53% (active) in the assay on COLO 205 colon; 106% in the assay with DU-145 prostate; 44.6% in the assay on K-562 leukemia; -24.2% (active) in the assay on MALME-3M melanoma. Moreover, the growth was 64.9% in the assay on MDA-MB-231 breast; 94.8% with RXF 393 renal; 44.1% in the assay with SF-268 CNS; 87.5% with SF-295 CNS; 21.7% in the assay on SF-539 CNS; 45.1% in the assay with UACC-257 melanoma. Moreover, in the assay on M14 melanoma, the growth was 65.3%.
On to `COc1cc(/C=C\c2cc(OC)c(OC)c(OC)c2)cc(N/C=C\C(=O)c2c[nH]c3ccccc23)c1OC`, for which the growth with NCI-H226 lung is 65.5%; with NCI-H322M lung, 80.4%; in the assay with HOP-62 NSCLC, 83%; with NCI-H460 lung it was 82.6%; in the assay with HOP-92 NSCLC, 48.4%; in the assay on NCI-H522 lung it was -76.9% (active). Also, the growth in the assay on A549/ATCC NSCLC was 84.3%; in the assay with 786-0 renal, -5.56% (active); in the assay with COLO 205 colon, -77.2% (active); in the assay on DU-145 prostate, 41.7%; in the assay with K-562 leukemia, -9.37% (active); in the assay on MALME-3M melanoma, -58.2% (active). The growth was -12% (active) with MDA-MB-231 breast; -35.3% (active) in the assay with RXF 393 renal; 72% in the assay on SF-268 CNS; 55.8% in the assay on SF-295 CNS; -95.2% (active) in the assay with SF-539 CNS; 33.4% with UACC-257 melanoma. Moreover, the growth in the assay on M14 melanoma is 52.9%.
On to `COC(=O)C(CC(=O)c1ccc(-c2ccccc2)cc1)c1ccccc1` (stereo not drawn), for which the growth in the assay on NCI-H226 lung is 63.3%; in the assay on NCI-H322M lung it was 96.8%; in the assay on HOP-62 NSCLC, 75.1%; in the assay with NCI-H460 lung, 90%; with HOP-92 NSCLC, 68.3%; in the assay with NCI-H522 lung, -0.151% (active). Further, the growth in the assay with A549/ATCC NSCLC is 76.6%; with 786-0 renal it was 28.7%; in the assay with COLO 205 colon, 36.7%; with DU-145 prostate, 72.7%; in the assay with K-562 leukemia, 20.6%; in the assay on MDA-MB-231 breast, 66.3%. For the same compound, the growth in the assay with RXF 393 renal is 56.5%; in the assay with SF-268 CNS, 88.7%; in the assay with SF-295 CNS, 58.6%; with SF-539 CNS it was 34.7%; in the assay with UACC-257 melanoma, 66.7%; in the assay on M14 melanoma, 42.6%.
